The full ranking holds about 33,000 sequences; the median of “e-score” is about -0.037, and the highest 2% start at about 0.34. This is one part of a sample in which the highest values are shown more often than they occur.
biological target: T1, GST-Rok (full length) (Bacillus subtilis subsp. subtilis str. …, UniProt O34857 1-191); experiment: protein binding microarray; Rok is a gene silencer of Bacillus subtilis; high values mean tight binding; settings: protein: recombinant; tags: GST (pTH5325, pDEST15-Magic modified); dsDNA, one strand shown
T1 sequence: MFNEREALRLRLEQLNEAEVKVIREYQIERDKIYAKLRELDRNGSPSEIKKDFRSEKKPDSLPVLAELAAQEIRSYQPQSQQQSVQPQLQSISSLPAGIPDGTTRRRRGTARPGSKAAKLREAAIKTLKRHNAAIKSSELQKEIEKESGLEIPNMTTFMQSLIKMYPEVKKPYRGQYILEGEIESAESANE
In short: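 Each has a 25-mer constant primer and a 35-mer variable part from a de Bruijn sequence of order 10, covering every non-palindromic 8-mer at least 32 times (palindromic 16). Preference for each 8-mer is given as a rank-based, unitless enrichment score (E-score). Its range runs from 0.5 (most favored) to −0.5 (most disfavored).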

In order of rising binding signal:
1. CCTGCGAA  -0.196 E-score
2. GCATGGAA  -0.193 E-score
3. AAGCGTCG  -0.184 E-score
4. GCCGTGAC  -0.176 E-score
5. ATGGTTAC  -0.167 E-score
6. ACCATGTG  -0.159 E-score
7. CATCAGGC  -0.154 E-score
8. CCCGTTCA  -0.154 E-score
9. CAACGAGC  -0.148 E-score
10. CACTTTAG  -0.146 E-score
11. ACCTTCTC  -0.145 E-score
12. ACCGCCAC  -0.135 E-score
13. CTAGCGAC  -0.128 E-score
14. CACATCGC  -0.127 E-score
15. GAGCTGCA  -0.0813 E-score
16. GACTATCA  -0.0777 E-score
17. AAGTGGTC  -0.0764 E-score
18. CTTAGCAC  -0.0712 E-score
19. GGCTATCA  -0.0678 E-score
20. ACTTACAG  -0.0639 E-score
21. CGGACTTC  -0.0622 E-score
22. AGGATCAC  -0.0581 E-score
23. ACGGTCTG  -0.0535 E-score
24. GGCTTCAA  -0.0517 E-score
25. AGGACTAC  -0.0384 E-score
26. CTCTATCA  -0.0321 E-score
27. CGCCGACG  -0.0281 E-score
28. GTCTAGCA  -0.0242 E-score
29. AGCTTACG  -0.0197 E-score
30. GTCTATCA  -0.00992 E-score
31. ACGATTCA  -0.00504 E-score
32. GGACGCTA  0.000145 E-score
33. GTCAGTAA  0.00175 E-score
34. AAACAGGA  0.00183 E-score
35. GAGTTGAA  0.00685 E-score
36. CGAAAAGA  0.00822 E-score
37. CGGTGAAC  0.00962 E-score
38. CTTCTTTC  0.0125 E-score
39. AAGATGGT  0.0131 E-score
40. GCTGTAGA  0.0153 E-score
41. CCGAACTC  0.0171 E-score
42. ATACTGTG  0.0179 E-score
43. CCTGTAGA  0.0279 E-score
44. ACGTCAAG  0.0301 E-score
45. AACGGTGG  0.0395 E-score
46. CACAAAAC  0.0504 E-score
47. GAAGTTGC  0.0518 E-score
48. AGATAAGG  0.0533 E-score
49. AATTGGTC  0.0556 E-score
50. GACATACA  0.0575 E-score
51. CTGGACTA  0.0592 E-score
52. AACTTAAG  0.0622 E-score
53. AACGTAGT  0.0637 E-score
54. ATACTTAA  0.0668 E-score
55. GCGCGGTA  0.073 E-score
56. GCGACTGA  0.0748 E-score
57. ATTGGTGA  0.0777 E-score
58. GTCAACAA  0.0786 E-score
59. GATGTAGC  0.0838 E-score
60. ATGCAAAA  0.086 E-score
61. CTACTGAA  0.0898 E-score
62. GATTGCAA  0.0926 E-score
63. ACGTATCA  0.0936 E-score
64. CGCTATCA  0.0965 E-score
65. ATACTGAA  0.103 E-score
66. CGCGCTGA  0.105 E-score
67. ATCCTATG  0.106 E-score
68. CATGTAGG  0.116 E-score
69. AGTGTTAG  0.118 E-score
70. CCCATGTA  0.12 E-score
71. CTACAGAC  0.12 E-score
72. TCCTATCA  0.123 E-score
73. CAAATACC  0.126 E-score
74. TAGGTTCA  0.128 E-score
75. CTGCAATA  0.13 E-score
76. AACATACT  0.136 E-score
77. ACAGTACG  0.142 E-score
78. TCGATTAA  0.142 E-score
79. AAGTTCAT  0.147 E-score
80. AATTGTGT  0.149 E-score
81. CCCAGTAG  0.151 E-score
82. ATAACATG  0.152 E-score
83. ACCTTATC  0.155 E-score
84. GTACTGTA  0.155 E-score
85. ATGTAGTC  0.162 E-score
86. CACATACA  0.167 E-score
87. CAGATAGA  0.172 E-score
88. AATGTAGG  0.174 E-score
89. GAAATACC  0.175 E-score
90. ACTTACAA  0.176 E-score
91. AATTTGGT  0.177 E-score
92. GAAATACA  0.184 E-score
93. CTAACATA  0.186 E-score
94. CTAGTTCC  0.188 E-score
95. GTAGAGAA  0.189 E-score
96. CGATATAG  0.191 E-score
97. ATAAAATG  0.203 E-score
98. AACATACG  0.205 E-score
99. ATGTAGTG  0.211 E-score
100. TAGCTAAA  0.214 E-score
101. CACTATCA  0.219 E-score
102. AATGTAGC  0.221 E-score
103. CATTGGTA  0.223 E-score
104. TACTATGA  0.228 E-score
105. AACATCTA  0.236 E-score
106. ATATCCGG  0.237 E-score
107. CGATATAC  0.239 E-score
108. CTGTAGTA  0.243 E-score
109. CGATATCG  0.243 E-score
110. ACATTAAT  0.245 E-score
111. AAAATAAT  0.246 E-score
112. AAACATAG  0.247 E-score
113. ACCTACCA  0.248 E-score
114. AACATATA  0.257 E-score
115. CAGTGGTA  0.258 E-score
116. GTAATGGA  0.266 E-score
117. CACATCTA  0.268 E-score
118. TGATAAAA  0.27 E-score
119. GGATATAA  0.271 E-score
120. GTACTTAA  0.275 E-score
121. ATAACCAA  0.276 E-score
122. GACATATA  0.277 E-score
123. GAAAAATA  0.279 E-score
124. CTAGTTGC  0.281 E-score
125. CACATGTA  0.284 E-score
126. AACATGTA  0.285 E-score
127. GGAAGCTA  0.285 E-score
128. CAGAACTA  0.301 E-score
129. AAAATACG  0.303 E-score
130. CACTATAA  0.303 E-score
131. AATATGCA  0.304 E-score
132. GAGTAGTA  0.311 E-score
133. ATAGTTAG  0.319 E-score
134. GAGAACTA  0.326 E-score
135. AACTATAA  0.326 E-score
136. AATGTAAT  0.326 E-score
137. AGAAAATA  0.328 E-score
138. GTAAAATA  0.328 E-score
139. ATAGTTAA  0.329 E-score
140. TAAATACA  0.333 E-score
141. AGCTATCA  0.336 E-score
142. TACATGTA  0.339 E-score
143. AATTGGTA  0.339 E-score
144. ATACTGTA  0.34 E-score
145. TACATACA  0.341 E-score
146. CTACTGTA  0.343 E-score
147. AAAATACA  0.344 E-score
148. TACATATA  0.347 E-score
149. AAGTGGTA  0.348 E-score
150. ATAGTTAC  0.349 E-score
151. ACTTACAT  0.349 E-score
152. TACTATCA  0.35 E-score
153. AACATACA  0.355 E-score
154. CGATATAA  0.357 E-score
155. AATGTAGT  0.363 E-score
156. ATAACATA  0.365 E-score
157. GGAAAATA  0.37 E-score
158. TGATATAA  0.371 E-score
159. CTACTTAA  0.372 E-score
160. AAAATACC  0.373 E-score
161. ACTGTAGA  0.373 E-score
162. GTGTAGTA  0.379 E-score
163. TACATCTA  0.382 E-score
164. CATGTAGC  0.384 E-score
165. ACCATGTA  0.385 E-score
166. AATGTAGA  0.389 E-score
167. ATGTAGTA  0.403 E-score
168. TAGAACTA  0.406 E-score
169. ATCTATCA  0.409 E-score
170. AAAATACT  0.416 E-score
171. AACTATCA  0.417 E-score
172. CTAGTTAC  0.418 E-score
173. ATAAAATA  0.426 E-score
174. TACTATAA  0.439 E-score

From publication PMC6212790, “How bacterial xenogeneic silencer rok distinguishes foreign from self DNA in its resident genome”
